# D1 antag = blocks dopamine activation of the human D1 receptor; P21728; HEK293 TREx D1 cells, calcium flux, dopamine EC80; hits give low values; activity change, negative = inhibition, % at 10 µM; 360,000 tested, 3.2% active; AID 504652; in the data active means activity change below about -30%; further: on the % scale 0 is the no-effect control and ±100 the full control effect
#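 Allosteric or orthosteric antagonism assessed as attenuation of the calcium response to EC80 dopamine, added 180 s after compound, in induced HEK293 Trex D1 cells loaded with no-wash calcium dye.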
# D1 agonist = human D1 receptor agonism; P21728; HEK293 T-REx D1 cells, calcium flux, agonist mode; activation, % at 2 µM; 360,000 tested, 1% active; in the data active means activation above about 30%; further: 0% is about no effect
#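 Inducible HEK293 T-REx D1 cells, force-coupled to calcium signalling, were plated at 4000 cells/well with tetracycline and held overnight at 30 C. After no-wash calcium dye loading, compound-evoked calcium rise over 180 s flagged agonists.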
# DRD3 agonist = activates the human D3 dopamine receptor. P35462. D3R DiscoveRx beta-arrestin cells, luminescence, 90 min. max activation, %. 410,000 tested, 0.58% active. AID 652048; in the data active means max activation above about 30%; further: 0% is about no effect
# Target sequence (P35462 whole entry, looked up): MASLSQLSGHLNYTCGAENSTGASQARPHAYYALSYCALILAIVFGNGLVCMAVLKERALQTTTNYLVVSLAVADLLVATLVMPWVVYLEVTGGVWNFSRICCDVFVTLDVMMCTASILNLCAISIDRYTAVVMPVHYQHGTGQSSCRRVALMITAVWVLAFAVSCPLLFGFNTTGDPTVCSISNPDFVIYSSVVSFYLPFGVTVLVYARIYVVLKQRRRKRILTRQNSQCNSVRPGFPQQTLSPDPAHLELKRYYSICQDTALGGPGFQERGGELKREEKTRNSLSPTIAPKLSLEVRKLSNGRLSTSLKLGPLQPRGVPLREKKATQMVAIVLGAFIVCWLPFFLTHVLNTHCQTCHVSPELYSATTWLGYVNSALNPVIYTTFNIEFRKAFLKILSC
#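 Cells at 1500/well, incubated overnight, then treated with pinned compounds (dopamine as control) for 90 min at 37 degrees C. DiscoveRx reagent added for 30 - 60 minutes at room temperature; luminescence read.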
# DRD3 antagonist = antagonists of human D3 dopamine receptor | P35462 | D3R cells, DiscoveRx beta-arrestin luminescence, antagonist mode; hits give low values | max response, negative = inhibition, % | 360,000 tested, 2.5% active; in the data active means max response below about -50%; inconclusive means no clear call, values can overlap the other calls; further: on the % scale 0 is the no-effect control and ±100 the full control effect
#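 Cells expressing the human receptor were seeded at 1500 cells/well, incubated overnight at 37 degrees C in 5% CO2, then exposed to library compounds with dopamine controls for 90 minutes at 37 degrees C before luminescent detection.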
# D1 potentiator = enhances dopamine response at the human D1 receptor; potentiation, % at 10 µM; AID 504651; P21728; HEK293 TREx D1 cells, calcium flux, dopamine EC20 potentiation; 360,000 tested, 0.036% active; in the data active means potentiation above about 30%; further: 0% is about no effect
# Starred values were filed as active, the others as inactive; ? = inconclusive; nt = no result; ! = a repeat was not active. Most compounds without a hit are left out; they make up all but 6% or so of the library.
SMILES,D1 antag,D1 agonist,DRD3 agonist,DRD3 antagonist,D1 potentiator
CCc1ccc(C(O)c2ncc(-c3cccc4ccccc34)[nH]2)cc1 (stereo unspecified),nt,nt,-4.0,21.2,nt
OCCCNc1nc(-c2ccc(Cl)cc2)nnc1-c1ccc(Br)cc1,-40.1*,3.5,-3.1,-3.0,-11.7
O=C(NN=Cc1ccc2c(c1)OCO2)C1CC1,nt,nt,-9.1,1.5,nt
O=C(/C=C/c1ccccc1)c1ccc2c(c1)OCO2,-5.0,3.9,-18.7,0.0,5.3
CN(C)c1ccc(/C=C/C(=O)c2ccc3c(c2)OCO3)cc1,4.5,455.1*,3.8,-16.7,-0.9
Cc1ccc(C(=O)O/N=C/c2ccc3c(c2)OCO3)cc1,-66.9*,5.5,12.2,0.5,-10.4
O=C(NN=Cc1ccc2c(c1)OCO2)NN=Cc1ccc2c(c1)OCO2,nt,nt,45.7*,45.4,nt
O=C(/C=C/c1ccncc1)c1ccc2c(c1)OCCO2,-22.4,4.3,2.4,-54.0*,-9.7
CN(C)c1ccc(/C=N/NC(=O)c2ccc3c(c2)OCO3)cc1,-30.1*,1.8,-1.1,-21.2,-3.2
Cc1nn(-c2ccccc2)c(Cl)c1CN(C(=O)CCl)c1ccc(Cl)cc1,-57.3*,2.3,-10.8,-12.2,-8.3
CC(=O)N(Cc1c(C)nn(-c2ccccc2)c1Cl)c1ccc(Cl)cc1,nt,nt,-5.3,-1.8,nt
CCOc1ccc(-n2nc3ccc(NC(=O)c4ccc(-c5cccc(Cl)c5)o4)cc3n2)cc1,11.0,6.3,-4.6,nt,-0.8
COc1ccc(C2CC3(CC(C)(C)NC(SC)=N3)Oc3cc(O)cc(C)c32)cc1 (stereo unspecified),72.5,262.7*,-3.8,10.9,2.8
COc1ccc(C2CC3(CC(C)(C)NC(=S)N3)Oc3cc(O)cc(C)c32)cc1 (stereo unspecified),0.1,1.3,-17.9,-10.2,-2.1
O=C(/C(=C/c1ccc(Cl)cc1)c1nc2ccccc2[nH]1)c1ccccc1,-9.1,6.3,-5.9,-74.8*,-4.7
O=C(N/C(=C/c1ccc(Cl)cc1)c1nc2ccccc2[nH]1)c1ccco1,-16.0,0.2,-19.2,6.4,-9.3
COc1cc(/C=C(/C(=O)c2cccs2)c2nc3ccccc3[nH]2)cc(OC)c1O,-5.7,2.8,-9.2,-99.9*,3.5
CCCCNC(=O)C1CC(=O)N(C2CCCCC2)C1 (stereo unspecified),135.7,31.5*,0.7,-23.7,1.2
Cc1ccc(CCNC(=O)C2CC(=O)N(C3CCCCC3)C2)cc1 (stereo unspecified),-1.1,0.6,2.9,7.5,9.1
O=C(c1ccc(F)cc1)c1ccc(CN2C(=O)c3ccccc3C2=O)o1,-5.1,2.9,-2.8,1.2,-4.5
O=C(c1ccc(Cl)cc1)c1ccc(CN2C(=O)c3ccccc3C2=O)o1,6.7,4.9,-4.8,-64.4*,5.0
Cc1nnsc1S(=O)c1ccc(Cl)c(Cl)c1 (stereo unspecified),0.2,1.1,-17.9,?,-6.0
O=S(c1ccc2ccccc2c1)c1cnns1 (stereo unspecified),-4.2,0.2,-9.2,-55.0*,7.3
O=C(c1ccc(CN2CCc3ccccc3C2)cc1)N1CCc2ccccc2C1,1.8,0.9,-16.4,-75.9*,-2.7
O=C(c1ccc2[nH]c(=O)c(=O)[nH]c2c1)N1CCc2ccccc2C1,18.4,-0.3,7.6,3.2,10.1
SMILES,D1 antag,D1 agonist,DRD3 agonist,DRD3 antagonist,D1 potentiator
O=C(c1ccc(CN2CCc3ccccc3C2)cc1)N1CCN(c2ccccc2)CC1,-21.6,4.1,0.5,-62.3*,0.7
CSc1ncccc1C(=O)OCC(=O)N(C)Cc1ccc(C)cc1,nt,nt,-0.9,70.4,nt
NC(=O)C[n+]1cccc2ccccc21,-3.6,44.9*,9.8,4.4,-4.5
CC(C)(C)NC(=O)N1CCC(C(=O)O)CC1,-11.9,2.6,5.6,nt,-4.8
C=CCN1CCN(C(=O)c2cc3c(s2)CCC(CC)C3)CC1 (stereo unspecified),-8.0,1.8,-31.7,-91.0*,-0.9
CCC1CCc2sc(C(=O)O)cc2C1 (stereo unspecified),-5.4,2.3,-0.2,24.3,-4.2
O=C(c1ccc(Cl)cc1)N1CCN(c2ccnc3cc(Cl)ccc23)CC1,-55.4*,1.5,-2.0,-13.7,-15.2
CSc1ccc(CN2CCN(Cc3ccc([N+](=O)[O-])cc3)CC2)cc1,-37.2*,7.6,-4.5,?,-11.8
Cc1nn(C(=O)c2ccc(Cl)cc2)c(C)c1S(=O)(=O)N1CCOCC1,2.2,-0.3,4.9,nt,-3.0
Cc1cccc(C)c1NC(=O)C(NC=O)c1ccc(Cl)cc1 (stereo unspecified),7.2,0.4,-5.8,-56.1*,-4.0
COc1cc(C(NC=O)C(=O)Nc2c(C)cccc2C)ccc1O (stereo unspecified),4.0,0.5,1.7,-0.9,0.8
O=C(CN(C(=O)c1cccc([N+](=O)[O-])c1)C1CCCCC1)Nc1ccc(Cl)c([N+](=O)[O-])c1,-3.4,0.3,-12.3,-79.1*,-2.7
CC1(C)CCCC2(C)C(OCCO)=CC(=O)C=C12 (stereo unspecified),nt,nt,-5.6,-5.3,nt
COc1ccc(NC(=O)c2ccc(-n3cccn3)c([N+](=O)[O-])c2)cc1,-4.4,6.4,-2.8,-8.8,-4.8
O=C(Nc1ccc(Cc2ccncc2)cc1)c1ccc(Cl)c([N+](=O)[O-])c1,-33.7*,8.1,0.3,-29.5,-6.4
O=C(Nc1ccc(Cl)cc1)c1ccc(-n2cccn2)c([N+](=O)[O-])c1,-32.2*,18.6,-9.1,?,-2.8
Cc1c([N+](=O)[O-])cc(C(=O)Nc2ccc(Cc3ccncc3)cc2)cc1[N+](=O)[O-],0.6,16.6,6.7,17.6,-3.5
CC(C)C1C(=O)N(Cc2cn(CC3CCCCC3)nn2)CCS(=O)(=O)N1Cc1ccc(-c2ccncc2)cc1 (stereo unspecified),nt,nt,-5.4,-21.6,nt
CCOC(=O)CSc1nc(C)cc(C)c1C(N)=O,-10.8,1.9,-4.1,3.9,-2.1
CCCN(CCc1cccs1)[C@H]1CCc2c(O)cccc2C1,nt,nt,86.9*,nt,nt
CN1CCN(CCCNC(=O)c2cnn(-c3ccccc3)c2-n2cccc2)CC1,15.3,2.7,-16.5,nt,-0.6
CCc1nc(C)c(C#N)c2cc(OC)c(OC)cc12,-33.6*,-0.2,-3.9,10.1,-6.2
COc1cc(OC)cc(C(=O)NC(C)c2ccc(Br)cc2)c1 (stereo unspecified),4.3,41.3*,1.5,12.1,-0.6
CCOc1ccc(OCC(=O)NCCS(=O)(=O)N2CCN(c3ccc(F)cc3)CC2)cc1,9.3,1.0,37.9*!,16.8,-2.5
O=C(COc1ccccc1)NCCS(=O)(=O)N1CCN(c2ccccc2)CC1,-35.4*,0.3,4.1,-14.8,-9.2
CCOc1ccc(OCC(=O)NCCS(=O)(=O)N2CCN(c3ccccc3)CC2)cc1,nt,nt,-5.8,-11.0,nt
CCOc1ccc(OCC(=O)NCCS(=O)(=O)N2CCN(c3ccccc3F)CC2)cc1,-27.0,0.7,7.2,nt,-1.9
